Shown are actives, neighbours in structure and some others; about 2.4% of the full set was active somewhere.
eIF4H FP inh: inhibitors of RNA binding by human eIF4H. eIF4H fluorescence polarization binding assay. inhibition, % at 35 µM. hit rate 0.94% among 290,000;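 also: calls also rest on retests at 20 µM and on dose response follow-up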
PABP polyA inh: blocks human PABP binding to poly(A) RNA. P11940. fluorescence polarization. inhibition, % at 35 µM. hit rate 1% among 290,000;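 also: calls also rest on retests at 20 µM and on dose response follow-up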
Target sequence (P11940 whole entry, looked up): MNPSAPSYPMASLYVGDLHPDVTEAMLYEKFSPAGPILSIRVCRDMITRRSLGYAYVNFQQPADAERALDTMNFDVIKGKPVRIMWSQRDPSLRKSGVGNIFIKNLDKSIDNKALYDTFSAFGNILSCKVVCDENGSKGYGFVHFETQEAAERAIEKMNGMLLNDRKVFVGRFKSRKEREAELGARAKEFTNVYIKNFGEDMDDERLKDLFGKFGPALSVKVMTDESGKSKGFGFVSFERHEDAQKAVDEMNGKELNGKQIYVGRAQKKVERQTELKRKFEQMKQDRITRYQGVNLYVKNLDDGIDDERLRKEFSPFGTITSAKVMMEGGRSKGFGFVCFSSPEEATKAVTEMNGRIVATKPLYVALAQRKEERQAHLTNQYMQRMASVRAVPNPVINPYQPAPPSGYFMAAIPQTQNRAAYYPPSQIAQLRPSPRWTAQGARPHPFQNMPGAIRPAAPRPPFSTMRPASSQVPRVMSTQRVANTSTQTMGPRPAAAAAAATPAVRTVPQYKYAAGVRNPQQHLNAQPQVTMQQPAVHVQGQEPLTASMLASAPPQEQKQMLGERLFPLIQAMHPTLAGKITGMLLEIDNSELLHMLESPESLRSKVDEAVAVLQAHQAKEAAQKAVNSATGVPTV
MLLE-PAM2 inh: blocks PAM2 peptide binding to the PABP1 MLLE domain | GST-MLLE / FITC-PAM2 fluorescence polarization | hit rate 0.36% among 360,000 | inhibition, % at 20 µM; in the data active = inhibition above about 35%, passing the limit was not always enough
eIF4E 4G PPI: inhibitors of eIF4E and eIF4G interaction in translation initiation; AID 782; hit rate 0.37% among 220,000; TR-FRET eIF4E-eIF4GI(517-606) binding, 2 h; inhibition, % at 21.7 µM; P63073+Q04637;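 active = inhibition above about 30%, limit read from the data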
PfM18AAP inh: blocks P. falciparum M18 aspartyl aminopeptidase; recombinant PfM18AAP, H-Glu-NHMec fluorogenic cleavage; inhibition, % at 7.35 µM; hit rate 1.2% among 290,000; AID 1822;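 active = inhibition above the campaign mean inhibition over all tested compounds plus 3 SD, cut at about 28% in these data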
PERK inhibitor: human PERK inhibition, primary cell-based screen; CHO PERK-DD fusion, SEAP luminescence translation reporter; hit rate 0.17% among 220,000; inhibition, % at 5.6 µM;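 active = inhibition above the mean inhibition of all tested compounds plus 3 SD, set separately per screening campaign, cut at about 2.9% in these data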;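 also: PERK kinase domain activated by AP20187 dimerizer at 100 nM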
Large screens that a line does not name were inactive; [ ] = another dose, or the depositor's remark. Unless noted, no rule for the calls is given here.

CCOC(=O)C1=C(Nc2ccc(OC)cc2)OCC1=O	PERK inhibitor 2.9
Cc1ccc(S(=O)(=O)c2cc3c(=O)n4ccccc4nc3n(Cc3ccco3)c2=N)cc1	eIF4H FP inh 78.3, PABP polyA inh 83.1
O=C(NC1CCC(NC(=O)C2CCCO2)CC1)C1CCCO1 (stereo unspecified)	none (no result: MLLE-PAM2 inh)
O=C1CSC(=S)N1c1cccnc1	MLLE-PAM2 inh 40
CC(C)N(Cc1nc(-c2ccccc2)no1)C(=O)COc1ccccc1	eIF4E 4G PPI 62
CC(=O)c1ccc(NC(=O)CSc2nnc(Cn3c(=O)sc4ccccc43)n2C)cc1	none
Cc1cc(C)nc(SCc2ccc(C(=O)O)o2)n1	PERK inhibitor 3.1
O=C(/C=C/c1ccc(F)cc1)Nc1nc2ccccc2[nH]1	eIF4H FP inh active, PABP polyA inh 58.6 (no result: MLLE-PAM2 inh)
O=C1c2ccccc2C(=O)N1c1cccc2cccnc12	eIF4H FP inh 64
COc1ccc(Br)cc1CNC(=O)C1CCN(c2nnc(N3CCCC3=O)s2)CC1	none (no result: eIF4E 4G PPI, PERK inhibitor)
Cc1cccc(NC(=S)NNC(=O)c2ccc(O)cc2O)c1C	PfM18AAP inh 29
O=C(Nc1c2c(nn1-c1ccc(F)cc1)CS(=O)(=O)C2)c1ccc(S(=O)(=O)N2CCOCC2)cc1	none
COC(=O)c1ccc2c(=O)n(NC(=O)C(c3ccccc3)c3ccccc3)c(=S)[nH]c2c1	MLLE-PAM2 inh 38
COc1ccc(OCCC(=O)OCC(=O)Nc2cccc(S(=O)(=O)N3CCOCC3)c2)cc1	PERK inhibitor 3.3
COc1cc(/C=N/NC(=O)CSc2n[nH]c(=O)[nH]c2=O)cc(OC)c1O	PABP polyA inh 52.3
c1ccc(C2CSc3ccccc3N2)cc1 (stereo unspecified)	PfM18AAP inh 40.6 (no result: eIF4E 4G PPI, PERK inhibitor)
Cc1ccc(/C=C/C(=O)OCC(=O)NCCN2C(=O)CSC2=O)cc1	none
CC(=O)c1sc2nc(C)c3c(c2c1N)CCCC3	none
Cc1ccc(-n2c(C)cc(/C=N/NC(N)=S)c2C)cc1	none
CN(CC1CCOCC1)C(=O)CC1C(=O)NCCN1Cc1ccc(Cl)c(F)c1 (stereo unspecified)	none
CC1CCC(NC(=O)CCNC(=O)c2ccccc2)CC1 (stereo unspecified)	none
O=C(COc1coc(CN2CCc3ccccc3C2)cc1=O)Nc1ccccc1F	none (no result: eIF4H FP inh, PABP polyA inh, eIF4E 4G PPI, PfM18AAP inh, PERK inhibitor)
Cc1cc(C)n(-c2nc3ccccc3s2)n1	none
COc1ccc(-c2cc3cc(OC)c(OC)cc3c(C)n2)cc1	none
O=[N+]([O-])c1ccc(Cl)c(C2Nc3cccc4cccc(c34)N2)c1	eIF4H FP inh 97.2, PABP polyA inh 59.7
CCOC(=O)c1nnn(-c2nonc2-n2cccc2)c1-c1cccc([N+](=O)[O-])c1	none
CCN(CC)c1ccc(NC(=O)CCN2C(=O)c3ccccc3S2(=O)=O)c(C)c1	none (no result: eIF4H FP inh, PABP polyA inh, eIF4E 4G PPI, PfM18AAP inh, PERK inhibitor)
COc1ccc(C2=Nc3cccc4cccc(c34)N2)cc1	eIF4H FP inh 78.1
COc1cc(OC)c(-n2cc(-c3ccc(OC)c(OC)c3)[nH]c2=S)cc1Cl	PfM18AAP inh 31.5 (no result: eIF4E 4G PPI, PERK inhibitor)
CC(C)(C)c1cc(CCC(=O)NCC2CCCO2)cc(C(C)(C)C)c1O (stereo unspecified)	none (no result: eIF4E 4G PPI, PERK inhibitor)
CC(=O)c1ccc(-c2ccc(/C=C(/Sc3n[nH]c(C)n3)C(=O)O)o2)cc1	none
COc1ccc(CNC(=O)COC(=O)Cc2ccc(Br)cc2)cc1	none (no result: eIF4H FP inh, PABP polyA inh, eIF4E 4G PPI, PfM18AAP inh, PERK inhibitor)
O=C(O)c1ccc(N/N=C/c2ccc(F)c(F)c2)cc1	none
COc1ccc(NC(=O)c2nn(C34CC5CC(CC(C5)C3)C4)cc2[N+](=O)[O-])cc1	eIF4H FP inh 11.8, PABP polyA inh 57.3
CCOc1ccc(C(=O)NC(C)(C)CC)cc1	PABP polyA inh 69
O=C1C2C3C=CC(C3)C2C(=O)N1c1cccc2cccnc12 (stereo unspecified)	none
O=C(CN1CCN(S(=O)(=O)c2ccc(Cl)c(Cl)c2)CC1)N1CCCC1	none (no result: eIF4H FP inh, PABP polyA inh, eIF4E 4G PPI, PfM18AAP inh, PERK inhibitor)
CSc1ccc(C2NC(=O)c3c(sc4c3CCN(C)C4)N2)cc1 (stereo unspecified)	eIF4H FP inh 108.6, PABP polyA inh 120.6
CCOC(=O)C(CSCC(=O)c1ccc(Cl)cc1Cl)NC(=O)OC(C)(C)C (stereo unspecified)	MLLE-PAM2 inh 48.7
S=C(NCc1ccccn1)Nc1ccc(Br)cc1Cl	MLLE-PAM2 inh 39
C#CCOC(=O)CCCNc1ccc([N+](=O)[O-])cc1[N+](=O)[O-]	none
O=c1[nH]c2ccccc2c2cn(-c3ccccc3)nc12	none (no result: eIF4E 4G PPI, PERK inhibitor)
Cn1nnc(NC(=S)NC(=O)c2ccc3ccccc3c2)n1	MLLE-PAM2 inh 49 (no result: eIF4H FP inh, PABP polyA inh, eIF4E 4G PPI, PfM18AAP inh, PERK inhibitor)
CC1CCN(S(=O)(=O)c2ccc(C(=O)N3CCCC(C(F)(F)F)C3)cc2)CC1 (stereo unspecified)	none (no result: eIF4H FP inh, PABP polyA inh, eIF4E 4G PPI, PfM18AAP inh, PERK inhibitor)
CS(=O)(=O)N(Cc1ccccc1)c1ccc(C(=O)NCCSCc2ccco2)cc1	MLLE-PAM2 inh 45
CN1CCC(N(C)C(=O)c2sc3cc(F)ccc3c2Cl)CC1	none
Cc1cccc([C@@H]2[C@@H]3C(=O)N(Cc4ccccc4)C(=O)[C@@H]3[C@]3(Cc4ccccc4)C(=O)N(c4ccc(C(F)(F)F)cc4)C(=O)N23)c1	none (no result: eIF4H FP inh, PABP polyA inh, eIF4E 4G PPI, PfM18AAP inh, PERK inhibitor)
CC(OC(=O)/C=C/c1ccc2ccccc2n1)C(=O)Nc1ccc(S(N)(=O)=O)cc1 (stereo unspecified)	none (no result: eIF4H FP inh, PABP polyA inh, eIF4E 4G PPI, PfM18AAP inh, PERK inhibitor)
Cn1c(=O)oc2cc(S(=O)(=O)Nc3ccc4c(c3)OCCO4)ccc21	eIF4H FP inh 74.8, PABP polyA inh 86.8
O=C(COc1ccccc1)Nc1nnc(-c2ccco2)o1	PABP polyA inh active
Cc1ccc(C)c(N2CCN(C(=O)C(Cc3ccccc3)n3cccc3)CC2)c1 (stereo unspecified)	eIF4E 4G PPI 67.2[fluorescence artefact?]
CCCOc1cccc(NC(=O)c2cc(C)oc2C)c1	none
Cc1ccc(N(CC(=O)NC2CCCC2)C(=O)CCC(=O)Nc2nc(C)cs2)cc1	none (no result: eIF4E 4G PPI, PERK inhibitor)
Cc1ccc(C)c(NC2=NS(=O)(=O)c3ccccc32)c1	none
Nc1ccc(N2CCCCCC2)cc1	eIF4H FP inh 82.7, PABP polyA inh 71.3 (no result: MLLE-PAM2 inh)
COc1cc(/C=C/C(=O)Nc2cc(S(=O)(=O)N3CCOCC3)ccc2N2CCCC2)cc(OC)c1OC	MLLE-PAM2 inh 40
CC(=O)N=c1c(C#N)cc2c(=O)n3cccc(C)c3nc2n1Cc1ccco1	eIF4H FP inh 72, PABP polyA inh 50
CCCc1nnc(NC(=O)c2c(O)c3cccc4c3n(c2=O)CCC4)s1	eIF4H FP inh 96, PABP polyA inh active (no result: MLLE-PAM2 inh, eIF4E 4G PPI, PfM18AAP inh, PERK inhibitor)
CCOC(=O)c1c(N)sc2c(O)c(Br)ccc12	eIF4E 4G PPI 39.1[fluorescence artefact?]
CC(C)N(C)S(=O)(=O)c1ccc(NC(=O)CSC(=S)N2CCCC2)cc1	none (no result: eIF4H FP inh, PABP polyA inh, eIF4E 4G PPI, PfM18AAP inh, PERK inhibitor)
C=CCNC(=S)Nc1cccc2ccccc12	PERK inhibitor 3.0
C=C(C)CCOC(=O)C(CC(=O)O)NCc1ccco1 (stereo unspecified)	eIF4H FP inh inconclusive, PABP polyA inh 24
